Results published in PubChem BioAssay (NCATS).
Values joined by “and” are separate entries in the source; they are usually repeats but may differ in a detail not shown here. Equal values may be shown once. Inconclusive results are not listed. Some compounds were tested as several samples or in several runs, with calls that do not always agree. Active and inactive are the calls of the source. The call rests on the fitted dose curve; in most records, active means well fitted curve in the direction sought with a large enough effect; inconclusive means small, poorly fitted or top-dose-only effect, or another doubt; inactive means no such curve, though single readings can be large; an effect the other way counts as inactive or inconclusive.

Legend:
HaCat [1] = experiment: Cytotoxic Profiling of Annotated Libraries Using Quantitative High-Throughput Screening (AID 1296008); conditions: Five cell lines viability, CellTiter-Glo ATP luminescence, 48-72 h; max response: stronger effect = lower value; further: nearly all actives have a fitted effect of over 60% in size
Method in brief: (§1)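 Compounds were pin-transferred onto cells and incubated 48 or 72 hr at 37 degree Celsius, 95% humidity. CellTiter-Glo was added, plates sat 10 min at room temperature, then ATP-coupled luminescence was imaged as the viability read-out.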

KB-3-1 = experiment: as above; conditions: Five cell lines viability, CellTiter-Glo ATP luminescence, 48-72 h; max response: stronger effect = lower value
Method in brief: as §1

NIH3T3 [2] = experiment: as above; conditions: Five cell lines viability, CellTiter-Glo ATP luminescence, 48-72 h; max response: stronger effect = lower value
Method in brief: as §1

MCC-13 = experiment: qHTS assay to identify novel small-molecules to repurpose for Merkel cell carcinoma treatment (AID 1296009); conditions: MCC and control cell lines, CellTiter-Glo viability, 72 h; series mostly up to 46 µM; further: nearly all actives have a fitted effect of over 60% in size
Method in brief: (§2)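 Cells exposed to NPC (8-point) and MIPE (11-point) compound dilutions for 72 hr at 37 degree celsius; viability read by CellTiter-Glo luminescence, normalized to no-cell and DMSO in-plate controls.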

MCC-26 = experiment: as above; conditions: MCC and control cell lines, CellTiter-Glo viability, 72 h; series mostly up to 46 µM
Method in brief: as §2

MKL-1 = experiment: as above; conditions: MCC and control cell lines, CellTiter-Glo viability, 72 h; series mostly up to 46 µM
Method in brief: as §2

MKL-2 = experiment: as above; conditions: MCC and control cell lines, CellTiter-Glo viability, 72 h; series mostly up to 46 µM
Method in brief: as §2

UISO = experiment: as above; conditions: MCC and control cell lines, CellTiter-Glo viability, 72 h; series mostly up to 46 µM
Method in brief: as §2

WaGa = experiment: as above; conditions: MCC and control cell lines, CellTiter-Glo viability, 72 h; series mostly up to 46 µM
Method in brief: as §2

C33A = experiment: Primary qHTS to identify gynecologic anti-cancer compounds using libraries of approved drugs and bioactive compounds (AID 1345084); conditions: Gynecologic cancer cell panel viability, ATPlite luminescence, 48 h; series mostly up to 57.5 µM; further: nearly all actives have a fitted effect of over 55% in size
Method in brief: (§3)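 48 h compound exposure at 37 C, 5% CO2; five-point qHTS. ATPlite luminescence readout of cell ATP.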

CASKI = experiment: as above; conditions: Gynecologic cancer cell panel viability, ATPlite luminescence, 48 h; series mostly up to 57.5 µM
Method in brief: as §3

Es-2 = experiment: as above; conditions: Gynecologic cancer cell panel viability, ATPlite luminescence, 48 h; series mostly up to 57.5 µM
Method in brief: as §3

HeLa = experiment: as above; conditions: Gynecologic cancer cell panel viability, ATPlite luminescence, 48 h; series mostly up to 57.5 µM
Method in brief: as §3

Hek293T [3] = experiment: as above; conditions: Gynecologic cancer cell panel viability, ATPlite luminescence, 48 h, control line for the selectivity index; series mostly up to 57.5 µM
Method in brief: as §3

JEG-3 = experiment: as above; conditions: Gynecologic cancer cell panel viability, ATPlite luminescence, 48 h; series mostly up to 57.5 µM
Method in brief: as §3

OV90 = experiment: as above; conditions: Gynecologic cancer cell panel viability, ATPlite luminescence, 48 h; series mostly up to 57.5 µM
Method in brief: as §3

NIH3T3 [4] = experiment: qHTS assay to identify novel small-molecules to repurpose for Merkel cell carcinoma treatment (AID 1296009); conditions: MCC and control cell lines, CellTiter-Glo viability, 72 h; at 44.8 µM (top of the series) unless noted; further: nearly all actives have a fitted effect of over 60% in size
Method in brief: as §2

CAOV3 = experiment: Primary qHTS to identify gynecologic anti-cancer compounds using libraries of approved drugs and bioactive compounds (AID 1345084); conditions: Gynecologic cancer cell panel viability, ATPlite luminescence, 48 h; series mostly up to 57.5 µM; further: nearly all actives have a fitted effect of over 55% in size
Method in brief: as §3

HACAT [5] = experiment: qHTS assay to identify novel small-molecules to repurpose for Merkel cell carcinoma treatment (AID 1296009); conditions: MCC and control cell lines, CellTiter-Glo viability, 72 h; at 44.8 µM (top of the series) unless noted; further: nearly all actives have a fitted effect of over 60% in size
Method in brief: as §2

HEK293T [6] = experiment: as above; conditions: MCC and control cell lines, CellTiter-Glo viability, 72 h; at 44.8 µM (top of the series) unless noted
Method in brief: as §2
On the % scale 0 is the no-effect control and ±100 the full control effect; potency means the concentration at half of the fitted maximal effect.

Clc1ccccc1CN1CCc2sccc2C1
inactive: max response (HaCat [1]) -7.82% | max response (KB-3-1) 9.17% and -6.26% | max response (NIH3T3 [2]) 1.51% and 3.19% | Potency (MCC-13) | Potency (MCC-26) | Potency (MKL-1) | Potency (MKL-2) | Potency (UISO) | Potency (WaGa) | Potency (C33A) | Potency (CASKI) | Potency (Es-2) | Potency (HeLa) | Potency (Hek293T [3]) | Potency (JEG-3) | Potency (OV90)

NCCCC(O)(P(=O)(O)O)P(=O)(O)O
inactive: max response (HaCat [1]) -6.79% | max response (KB-3-1) 17.7% and -6.17% | max response (NIH3T3 [2]) 0.802% | outcome (NIH3T3 [2]) | Potency (MCC-13) | Potency (MKL-1) | Potency (MKL-2) | outcome (NIH3T3 [4]) | Potency (UISO) | Potency (WaGa) | Potency (C33A) | Potency (CAOV3) | Potency (CASKI) | Potency (Es-2) | Potency (HeLa) | Potency (Hek293T [3]) | Potency (JEG-3) | Potency (OV90)

CN(CCOc1ccc(CC2SC(=O)NC2=O)cc1)c1ccccn1 (stereo not given)
inactive: outcome (HaCat [1]) | max response (KB-3-1) -1.01% and -2.41% | max response (NIH3T3 [2]) 0.939% | outcome (HACAT [5]) | outcome (HEK293T [6]) | Potency (MCC-13) | Potency (MCC-26) | Potency (MKL-1) | Potency (MKL-2) | Potency (UISO) | Potency (WaGa) | Potency (C33A) | Potency (CAOV3) | Potency (CASKI) | Potency (Es-2) | Potency (Hek293T [3]) | Potency (JEG-3)

COc1cc(NCc2ccc3nc(N)nc(N)c3c2C)cc(OC)c1OC
active: Potency (HaCat [1]) 1.06 µM | Potency (KB-3-1) 3.32 µM and 326 nM | Potency (NIH3T3 [2]) 3.72 µM and 66.8 nM | Potency (MKL-1) 29.6 µM | Potency (MKL-2) 18.7 µM | Potency (WaGa) 2.96 µM and 94.4 nM | Potency (Hek293T [3]) 0.1 µM
inactive: Potency (MCC-13) | Potency (MCC-26) | Potency (CAOV3)

COc1ccc2c(c1)c(CC(=O)OCC(=O)O)c(C)n2C(=O)c1ccc(Cl)cc1
inactive: max response (HaCat [1]) -2.32% and -4.14% | max response (KB-3-1) -10.9% and 5.13% | max response (NIH3T3 [2]) -11.9% and 4.26% | outcome (HEK293T [6]) | Potency (MCC-13) | Potency (MCC-26) | Potency (MKL-1) | Potency (MKL-2) | Potency (UISO) | Potency (WaGa) | Potency (C33A) | Potency (CAOV3) | Potency (CASKI) | Potency (Es-2) | Potency (HeLa) | Potency (Hek293T [3]) | Potency (JEG-3) | Potency (OV90)

NC(=O)c1cccc(N)c1
inactive: max response (HaCat [1]) -6.72% | outcome (KB-3-1) | outcome (NIH3T3 [2]) | Potency (MCC-13) | Potency (MCC-26) | Potency (MKL-1) | Potency (MKL-2) | outcome (NIH3T3 [4]) | Potency (UISO) | Potency (WaGa)

CC1=C(C(=O)O)N2C(=O)[C@@H](NC(=O)C(N)c3ccccc3)[C@H]2SC1 (stereo not given in full)
inactive: max response (HaCat [1]) 3% | outcome (KB-3-1) | outcome (NIH3T3 [2]) | Potency (MCC-13) | Potency (MCC-26) | Potency (MKL-1) | Potency (MKL-2) | outcome (NIH3T3 [4]) | Potency (UISO) | Potency (WaGa)

NC(=O)N1c2ccccc2CC(=O)c2ccccc21
inactive: outcome (HaCat [1]) | max response (KB-3-1) -10.3% and 3.64% | outcome (NIH3T3 [2]) | outcome (HACAT [5]) | outcome (HEK293T [6]) | Potency (MCC-13) | Potency (MCC-26) | Potency (MKL-1) | outcome (NIH3T3 [4]) | Potency (UISO) | Potency (WaGa) | Potency (C33A) | Potency (CAOV3) | Potency (CASKI) | Potency (Es-2) | Potency (HeLa) | Potency (Hek293T [3]) | Potency (JEG-3) | Potency (OV90)
6.68 µM (active) and inactive: Potency (MKL-2)

S=P(N1CC1)(N1CC1)N1CC1
inactive: outcome (HaCat [1]) | max response (KB-3-1) 19% and 33.9% and 9.73% | max response (NIH3T3 [2]) -7.91% | outcome (HACAT [5]) inactive [at 92 µM] | Potency (MCC-13) | Potency (MKL-1) | Potency (MKL-2) | Potency (UISO) | Potency (WaGa) | Potency (C33A) | Potency (CAOV3) | Potency (Es-2) | Potency (HeLa) | Potency (Hek293T [3]) | Potency (JEG-3)

C[C@@H](NCCCc1cccc(C(F)(F)F)c1)c1cccc2ccccc12
inactive and 29.9 µM (active): Potency (MCC-26)
inactive: max response (HaCat [1]) -15.9% | max response (KB-3-1) 5.7% | outcome (NIH3T3 [2]) | Potency (MCC-13) | Potency (MKL-1) | Potency (MKL-2) | outcome (NIH3T3 [4]) | Potency (UISO) | Potency (JEG-3)
active: Potency (NIH3T3 [2]) 18.8 µM

CC(C)NCC(O)c1ccc(NS(C)(=O)=O)cc1 (stereo not given)
inactive: outcome (HaCat [1]) | max response (KB-3-1) 2.03% and 6.79% | max response (NIH3T3 [2]) 4.22% | outcome (HACAT [5]) | Potency (MCC-13) | Potency (MKL-1) | Potency (MKL-2) | Potency (UISO) | Potency (WaGa)

C[C@@H]1C[C@H]2[C@@H]3CCC4=CC(=O)C=C[C@]4(C)[C@@]3(Cl)[C@@H](O)C[C@]2(C)[C@@]1(OC(=O)c1ccco1)C(=O)CCl
inactive: max response (HaCat [1]) -15.9% | max response (KB-3-1) 4.51% and 5.24% | Potency (MCC-13) | Potency (MCC-26) | Potency (C33A) | Potency (CAOV3) | Potency (CASKI) | Potency (HeLa) | Potency (OV90)
active: Potency (MKL-1) 16.6 µM | Potency (MKL-2) 29.9 µM and 18.7 µM | Potency (UISO) 20.9 µM | Potency (WaGa) 16.6 µM

Cc1onc(-c2ccccc2Cl)c1C(=O)N[C@@H]1C(=O)N2[C@@H]1SC(C)(C)[C@@H]2C(=O)O
inactive: Potency (C33A) | Potency (CAOV3) | Potency (CASKI) | Potency (Es-2) | Potency (HeLa) | Potency (Hek293T [3]) | Potency (JEG-3) | Potency (OV90)
